Only some compounds are listed: those with a hit (about 11% of all), similar ones and a draw of the others.
G9a block – blocks human histone lysine methyltransferase G9a; Q96KQ7; G9a H3K9 monomethylation, AlphaScreen, 2 h; Potency, µM (highest dose often 102 µM), usual class: inhibitors; 350,000 tested, 8.8% active; also: nearly all actives have a fitted effect of over 75% in size
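Methyltransferase reactions run at room temperature for 2 h (20 nM enzyme, 500 nM biotin-H3K9 peptide, 20 uM SAM) after a 15 min compound preincubation; product detected by AlphaScreen beads and anti-H3K9me1 antibody.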
JMJD2A Tudor inh – JMJD2A Tudor domain (human) inhibition. O75164. AlphaScreen JMJD2A-Tudor / H3K4me3 peptide binding. Potency, µM (titrated, usually from 114 µM), most hits filed as inhibitors. 390,000 tested, 4.4% active. AID 504339; also: nearly all actives have a fitted effect of over 50% in size
BAZ2B inh – BAZ2B (human) inhibition; AlphaScreen BAZ2B-H3K14Ac peptide displacement; 360,000 tested, 4.4% active; Potency, µM (top dose mostly 114 µM), actives largely listed as inhibitors; AID 504333; also: nearly all actives have a fitted effect of over 60% in size
Target sequence (Q9UIF8 whole entry, looked up): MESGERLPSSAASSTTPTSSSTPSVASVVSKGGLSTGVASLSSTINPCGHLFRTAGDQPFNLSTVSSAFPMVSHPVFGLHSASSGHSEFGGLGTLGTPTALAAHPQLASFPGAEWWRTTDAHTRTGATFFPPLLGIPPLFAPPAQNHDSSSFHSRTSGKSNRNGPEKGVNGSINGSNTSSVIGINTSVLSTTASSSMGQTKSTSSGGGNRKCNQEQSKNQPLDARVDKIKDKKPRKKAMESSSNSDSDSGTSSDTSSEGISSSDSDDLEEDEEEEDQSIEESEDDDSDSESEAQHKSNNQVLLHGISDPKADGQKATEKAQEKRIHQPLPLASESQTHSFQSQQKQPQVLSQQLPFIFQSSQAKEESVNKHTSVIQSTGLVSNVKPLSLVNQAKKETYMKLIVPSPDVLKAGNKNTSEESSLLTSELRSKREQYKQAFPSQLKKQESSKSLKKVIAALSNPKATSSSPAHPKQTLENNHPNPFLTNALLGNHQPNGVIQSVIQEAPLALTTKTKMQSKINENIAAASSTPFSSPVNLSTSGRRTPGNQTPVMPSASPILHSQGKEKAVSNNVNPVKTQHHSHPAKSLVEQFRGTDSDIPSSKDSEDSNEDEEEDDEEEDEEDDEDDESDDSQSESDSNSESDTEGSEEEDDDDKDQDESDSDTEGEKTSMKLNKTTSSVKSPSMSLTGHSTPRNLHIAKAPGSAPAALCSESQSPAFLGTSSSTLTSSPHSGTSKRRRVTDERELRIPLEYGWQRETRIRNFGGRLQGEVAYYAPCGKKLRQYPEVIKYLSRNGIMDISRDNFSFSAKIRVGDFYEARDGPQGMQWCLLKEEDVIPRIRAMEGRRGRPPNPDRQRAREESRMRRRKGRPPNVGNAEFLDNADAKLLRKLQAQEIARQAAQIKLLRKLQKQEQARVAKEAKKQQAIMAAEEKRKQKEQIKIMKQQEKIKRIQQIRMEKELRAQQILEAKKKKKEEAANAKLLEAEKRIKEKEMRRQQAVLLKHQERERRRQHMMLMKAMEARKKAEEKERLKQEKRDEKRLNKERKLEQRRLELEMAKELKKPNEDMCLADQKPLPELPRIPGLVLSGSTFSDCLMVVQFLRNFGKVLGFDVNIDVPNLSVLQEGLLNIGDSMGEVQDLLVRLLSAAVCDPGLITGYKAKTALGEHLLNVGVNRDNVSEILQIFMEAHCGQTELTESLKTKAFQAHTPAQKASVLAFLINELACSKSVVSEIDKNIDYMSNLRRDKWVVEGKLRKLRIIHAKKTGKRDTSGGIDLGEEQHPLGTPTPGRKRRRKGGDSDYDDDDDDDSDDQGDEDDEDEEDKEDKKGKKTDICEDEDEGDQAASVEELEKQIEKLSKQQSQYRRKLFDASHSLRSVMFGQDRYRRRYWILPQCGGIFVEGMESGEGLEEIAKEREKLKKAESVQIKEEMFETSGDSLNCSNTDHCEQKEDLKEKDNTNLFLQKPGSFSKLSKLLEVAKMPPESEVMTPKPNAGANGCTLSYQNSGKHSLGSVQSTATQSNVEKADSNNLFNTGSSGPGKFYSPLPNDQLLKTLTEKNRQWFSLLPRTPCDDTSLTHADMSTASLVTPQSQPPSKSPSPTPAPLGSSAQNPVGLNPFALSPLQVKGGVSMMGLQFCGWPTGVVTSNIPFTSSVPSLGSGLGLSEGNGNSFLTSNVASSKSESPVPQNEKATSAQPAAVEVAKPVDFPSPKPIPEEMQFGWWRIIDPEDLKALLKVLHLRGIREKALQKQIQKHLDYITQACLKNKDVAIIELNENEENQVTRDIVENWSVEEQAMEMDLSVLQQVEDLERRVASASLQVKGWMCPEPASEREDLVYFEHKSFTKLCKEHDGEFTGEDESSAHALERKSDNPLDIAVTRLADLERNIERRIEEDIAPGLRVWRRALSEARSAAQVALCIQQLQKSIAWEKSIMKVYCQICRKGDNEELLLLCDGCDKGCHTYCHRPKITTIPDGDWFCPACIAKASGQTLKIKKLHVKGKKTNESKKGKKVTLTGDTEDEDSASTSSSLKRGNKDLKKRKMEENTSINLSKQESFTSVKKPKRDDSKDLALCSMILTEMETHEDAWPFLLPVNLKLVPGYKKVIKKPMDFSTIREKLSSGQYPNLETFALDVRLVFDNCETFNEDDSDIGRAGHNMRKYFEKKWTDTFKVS
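AlphaScreen displacement: compounds (up to 110uM) incubated 30 min at room temperature with a preformed 50 nM BAZ2B/50 nM biotinylated H3K14Ac peptide complex in PBS pH 7.4 with Tween-20. Donor and acceptor beads at 10 ug/mL final added, 20 min light-protected before reading.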
HP1b chromo inh – HP1-beta chromodomain-methylated histone interaction inhibition | P83916 | AlphaScreen HP1-beta / biotin-H3K9me3 peptide binding | Potency, µM (titrated, usually from 114 µM), hits mostly inhibitors | 390,000 tested, 0.56% active | AID 540317; also: nearly all actives have a fitted effect of over 70% in size
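Compound inhibition of the preformed complex between 50 nM HP1-beta and 50 nM biotinylated H3K9me3 peptide was read by AlphaScreen. Buffer was PBS pH 7.4 with 0.01% Tween-20. Incubations ran 30 min at room temperature, with 10 ug/mL donor/acceptor beads.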
L3MBTL1 inh – blocks human L3MBTL1; AID 485360; AlphaScreen L3MBTL1–H3K9me1 peptide binding; 230,000 tested, 0.66% active; Potency, µM (doses to about 57.1 µM), hits mostly inhibitors; also: nearly all actives have a fitted effect of over 60% in size
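Displacement of a biotinylated histone H3(1-15) peptide monomethylated at Lys9 (75 nM) from L3MBTL1 (50 nM) was measured by AlphaScreen after a 30 min room-temperature compound incubation; cefsulodin titration served as intraplate control.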
Of the large screens only hits and unclear results are named; the others gave an inactive call. Calls follow the shape of the dose curve; as a rule, active = well fitted inhibition curve with a large enough effect; inconclusive = small, poorly fitted or top-dose-only effect; inactive = no such curve, though single readings can be large or run the other way.

CCOC(=O)[C@H]1[C@H]2COc3ccc(Br)cc3[C@@H]2N2C(=O)CN(Cc3ccc(F)cc3)C(=O)[C@@]12C	none
CC(C)OC(=O)c1cccc(C(=O)O)n1	G9a block 2.5µM, JMJD2A Tudor inh 7.1µM, BAZ2B inh inconclusive
O=C1CC(SCc2nc3ccccc3[nH]2)C(=O)N1c1ccc(Cl)cc1 (configuration not stated)	G9a block 18µM
CCN1CCN(c2ccc(S(=O)(=O)N3CCCCC3)cc2NC(=O)Cc2ccc(OC)cc2)CC1	none (no result: L3MBTL1 inh)
CCOC(=O)C1CCCN(C(=S)Nc2ccc(OC)cc2)C1 (configuration not stated)	none
COCCn1c(=S)[nH]c2cc(C(=O)N3CCC(C(N)=O)(N4CCCCC4)CC3)ccc2c1=O	G9a block 35µM, JMJD2A Tudor inh inconclusive
CC1CCc2sc(-c3n[nH]c(=S)o3)cc2C1 (configuration not stated)	G9a block 13µM, BAZ2B inh inconclusive
CC1=NN(c2ccccc2)C(=O)C1C(=O)C(=O)Nc1ccc(F)cc1 (configuration not stated)	G9a block 35.5µM, BAZ2B inh inconclusive (no result: L3MBTL1 inh)
COc1ccccc1N1CCN(C/C=C/c2ccc(N(C)C)cc2)CC1	G9a block inconclusive, BAZ2B inh 40µM, L3MBTL1 inh inconclusive (no result: JMJD2A Tudor inh, HP1b chromo inh)
Cc1cccc(OC(=O)CSc2nnc(-c3ccc4c(c3)OCO4)o2)c1C	none (no result: L3MBTL1 inh)
C/C(=N\NC(=O)CSc1nc2ccccc2o1)c1cccc(O)c1	none (no result: L3MBTL1 inh)
COC(=O)C1=C(O)/C(=C\c2ccc(CNC(=O)C(=O)Nc3ccc(C)c(C)c3)o2)N=C1C	G9a block 50µM (no result: L3MBTL1 inh)
CN(C)c1ccc(/C=[N+](\[O-])C(C)(C)/C=N/O)cc1	G9a block inconclusive, JMJD2A Tudor inh 50µM
CCOC(=O)c1ccc(NC(=O)CSc2nccn2-c2ccc(OCC)cc2)cc1	G9a block inconclusive, BAZ2B inh inconclusive (no result: L3MBTL1 inh)
CCOc1ccc(N2CC(C(=O)Nc3nnc(SCCOC)s3)CC2=O)cc1 (configuration not stated)	G9a block 71µM (no result: L3MBTL1 inh)
Cc1ccc(OCC(=O)NNC(=O)c2cccnc2)cc1	G9a block 79µM
Cc1c(C)n(Cc2ccccc2)c2ccc(C(=O)NCCCN3CCOCC3)cc12	G9a block 50.1µM, JMJD2A Tudor inh 50.1µM, BAZ2B inh inconclusive (no result: L3MBTL1 inh)
COc1ccc(CCNC(=S)Nc2ccc(S(=O)(=O)Nc3ncccn3)cc2)cc1OC	none (no result: L3MBTL1 inh)
COC(=O)C1CCC(=S)N1C(=O)c1ccccc1 (configuration not stated)	G9a block 45µM
Cc1ccc(Oc2ncnc(N)c2[N+](=O)[O-])cc1C	none
CCOCCCNC(=S)N1CCN(CC)CC1	G9a block 22µM, JMJD2A Tudor inh 25µM, BAZ2B inh 50µM, HP1b chromo inh inconclusive
CN(C)c1ccc(/C=C/c2nc3ccccc3c(=O)[nH]2)cc1	none (no result: L3MBTL1 inh)
O=C(c1ccccc1-c1nc2ccccc2[nH]1)N1CCOCC1	none (no result: L3MBTL1 inh)
CC(C)=CCc1c(O)cc2oc3c(CC=C(C)C)c(O)c(O)c(CC=C(C)C)c3c(=O)c2c1O	JMJD2A Tudor inh 50µM, BAZ2B inh 50µM (no result: L3MBTL1 inh)
CC(C)CC(=O)NC(=S)Nc1cc(C(F)(F)F)ccc1N1CCOCC1	G9a block 79.4µM
O=C1c2ccccc2C(=O)N1c1cccc(Cl)c1	none (no result: G9a block, BAZ2B inh, HP1b chromo inh, L3MBTL1 inh)
CC1=C(C(=O)Nc2ccccc2)C(c2cccnc2)n2nc(SCc3ccccc3F)nc2N1 (configuration not stated)	none (no result: L3MBTL1 inh)
CCOc1cc([N+](=O)[O-])cc(/C=N/NC(=O)c2c(-c3ccccc3)noc2C)c1O	G9a block inconclusive, JMJD2A Tudor inh 79µM, BAZ2B inh 22µM (no result: L3MBTL1 inh)
CCOC(=O)C1CCN(C/C=C/c2ccccc2[N+](=O)[O-])CC1	JMJD2A Tudor inh 2.2µM, BAZ2B inh inconclusive (no result: G9a block)
CC1=C(C(=O)Nc2ccccc2)C(c2ccc(C(=O)O)cc2)n2ncnc2N1 (configuration not stated)	none (no result: L3MBTL1 inh)
O=C(c1ccccc1F)n1c2c(c3ccccc31)CCCC2	none (no result: L3MBTL1 inh)
COc1ccc(Nc2c3c(nc4ccccc24)CCC3)cc1	none (no result: L3MBTL1 inh)
Cc1ccc(NC(=O)N2CCc3cc(S(=O)(=O)N4CCC(C)CC4)ccc32)cc1	none (no result: L3MBTL1 inh)
COc1cccc(CNC(C)C(=O)Nc2ccc3c(c2)OCCO3)c1 (configuration not stated)	G9a block 45µM, JMJD2A Tudor inh 3.2µM, BAZ2B inh inconclusive, HP1b chromo inh inconclusive (no result: L3MBTL1 inh)
O=[N+]([O-])c1cc(/C=N/O)ccc1Oc1cccc(Cl)c1	JMJD2A Tudor inh inconclusive, BAZ2B inh inconclusive
CN(Cc1c(O)ccc2c1oc(=O)c1ccccc12)C1CCCCC1	G9a block inconclusive, JMJD2A Tudor inh 3.98µM, BAZ2B inh 5.62µM, HP1b chromo inh inconclusive (no result: L3MBTL1 inh)
O=C1c2cccc3cccc(c23)C(=O)N1OS(=O)(=O)c1ccc(Br)cc1	none
Clc1ccc(C2CC(c3ccco3)n3ncnc3N2)cc1Cl (configuration not stated)	G9a block 11.2µM
Nc1ccc(-c2nc3ccc(N)cc3o2)cc1	none (no result: L3MBTL1 inh)
CCO/C=C1/C(=O)N(c2ccc(OC)cc2)C(=O)c2ccccc21	G9a block 25.1µM
Cc1c(C(=O)N(C)C2CCCCC2)sc2nc3ccc(N)cc3n12	G9a block 25µM (no result: JMJD2A Tudor inh, BAZ2B inh, HP1b chromo inh, L3MBTL1 inh)
COc1ccc(CNC(=O)C2CCN(S(=O)(=O)c3cccc(C(F)(F)F)c3)CC2)cc1	none
CCSc1ncc(/C=N/Nc2ccc([N+](=O)[O-])cc2)n1C	G9a block inconclusive
CCN(CC)CCCn1c2c(c(SCC(=O)Nc3ccc(OC(F)(F)F)cc3)nc1=O)CCC2	G9a block inconclusive
CCn1c(SCC(=O)Nc2sc3c(c2C#N)CCC(C(C)(C)C)C3)nnc1-c1ccco1 (configuration not stated)	none

Assay outcomes as filed in PubChem BioAssay.
